# Measurements as given in PubChem BioAssay (NCI).
# About 79,000 compounds went through this panel and 15% of them were active in at least one assay; those are over-represented in the sample as a whole. Unmarked numbers belong to inactive results. Calls of active or inactive are those of the source. Rule as the data show it: active = growth inhibition above about 70%; inactive = the rest.
# Experiments:
# [1] = NCI Yeast Anticancer Drug Screen. Data for the rad50 strain (AID 155);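 also: 0% = growth of vehicle-only cultures of the same strain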; details: S. cerevisiae rad50 strain growth inhibition; at 50.0 µM; hits give high values
# In short: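 Yeast carrying a defined DNA repair defect were exposed to test compounds, and growth was compared with vehicle-treated controls to give percent inhibition.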
# [2] = NCI Yeast Anticancer Drug Screen. Data for the mec2-1 strain (AID 157); details: S. cerevisiae mec2-1 strain, at 50.0 µM, hits give high values
# In short: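 mec2-1 yeast strain, carrying an alteration in DNA damage repair or cell cycle control, was exposed to compounds; growth inhibition was measured relative to vehicle-treated controls.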
# [3] = NCI Yeast Anticancer Drug Screen. Data for the sgs1 mgt1 strain (AID 161);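 also: 0% = growth of cultures given vehicle only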; details: S. cerevisiae sgs1 mgt1 strain, at 50.0 µM, hits give high values
# In short: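 Percent growth inhibition was derived by comparing compound-exposed mutant yeast with vehicle-exposed cultures. The strain carries alterations in DNA damage repair.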
# [4] = NCI Yeast Anticancer Drug Screen. Data for the cln2 rad14 strain (AID 165);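 also: 0% = growth equal to vehicle treated cultures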; details: S. cerevisiae cln2 rad14 strain, at 50.0 µM, hits give high values
# In short: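 Yeast carrying cln2 and rad14 alterations (cell cycle control and DNA damage repair) were exposed to compounds. Growth inhibition was measured against vehicle-treated controls.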
# [5] = NCI Yeast Anticancer Drug Screen. Data for the bub3 strain (AID 167); details: S. cerevisiae bub3 mutant strain, at 50.0 µM, hits give high values
# In short: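 Compounds were applied to a genetically altered yeast strain carrying a cell-cycle control defect. Growth inhibition was scored against vehicle-treated controls.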
# [6] = NCI Yeast Anticancer Drug Screen. Data for the mlh1 rad18 strain (AID 175); details: S. cerevisiae mlh1 rad18 strain growth inhibition; at 50.0 µM; hits give high values
# In short: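 Growth inhibition of the yeast strain was measured after compound exposure and expressed relative to vehicle-treated controls. The strain carries defined defects in DNA damage repair.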
Structure (SMILES),growth inhibition [1],growth inhibition [2],growth inhibition [3],growth inhibition [4],growth inhibition [5],growth inhibition [6]
NS(=O)(=O)c1ccc(NO)cc1,-16.1%,-7.45%,6.3%,-15.2%,6.9%,9.85%
O=C(O)c1cc(=O)c2cc3c(cc2o1)OCc1ccccc1-3,13.8%,-6.15%,2.1%,19.4%,-6.5%,3.55%
CCCCCCCCCCCCCCCCC(C)=O,2.2%,20.6%,5%,-16.6%,21.9%,-11.7%
COc1cc(-c2ccc(NC(=O)N3CC3)c(OC)c2)ccc1NC(=O)N1CC1,8.8%,-2.5%,8.3%,19.4%,-0.4%,10.7%
NNc1cc(S(=O)(=O)O)cc(C(=O)O)c1O,14.5%,49%,31.4%,-1.65%,42.1%,39.9%
Cc1ccc(S(=O)(=O)N2CCC[C@@H]2C(=O)O[C@@H]2CCC3CC=CC32)cc1 (stereo partly specified),3.65%,-17.3%,10.2%,-1.8%,-12.3%,-0.1%
CN(CCC[N+](C)(C)C)C(=O)C(c1ccccc1)c1ccccc1,45%,-0.25%,19.2%,-9.55%,6.35%,2.7%
[O-]/[N+](=C\c1cccc(O)c1)c1ccccc1,-1.75%,16.4%,11.8%,-21.2%,-5.5%,15%
COC(=O)N(c1ccccc1)c1ccccn1,-16.6%,-9.95%,-10.2%,10.7%,4.3%,-22.6%
O=C(O)C(O)(C1CCCCC1)C1CCC2CCC3CCCC1C32 (stereo unspecified),5.4%,9.4%,20.1%,12.7%,-11.2%,14.8%
CC(C)(C)N=C1CC(C)(C)c2ccccc2C(=Nc2ccccc2)S1,23.2%,9.55%,24.8%,24.1%,8.3%,15.3%
O=C(O)COc1c(F)cc(F)cc1Cl,18.1%,1.9%,18.4%,-1.05%,12%,7.35%
c1cc(OCC2CO2)ccc1OCC1CO1 (stereo unspecified),41%,19.9%,33.1%,-24.9%,8.8%,49.4%
COc1cccc2c1C(=O)c1c(O)c3c(c(O)c1C2=O)C[C@@](O)(/C(C)=N\NC(=O)CCC(N)C(=O)O)C[C@@H]3OC1CC(N)C(O)C(C)O1 (stereo partly specified) (tested in a mixture with another compound),-30.9%,-57.9%,0.65%,-6.05%,-25.8%,-46.7%
Cn1nnc(CCCl)n1,-5.35%,-5.1%,-8.15%,-36.9%,16.8%,5.5%
O=c1[nH]c(=O)n(C2CC(O)C(CO)O2)cc1/C=C/Br (stereo unspecified),-17.9%,-9.25%,-8.95%,-5.4%,7.35%,-18.1%
CCC(=O)c1c(NOC2OCC(OC(C)=O)C(OC(C)=O)C2OC(C)=O)nc(OC)n(C)c1=O (stereo unspecified),-18.3%,-0.65%,-35.2%,9.6%,-24.8%,-11.5%
Cc1c(Cc2c(C)n(C)n(-c3ccccc3)c2=O)c(=O)n(-c2ccccc2)n1C,9.55%,-1.7%,-0.25%,13.4%,9.9%,9.5%

Structure (SMILES),growth inhibition [1],growth inhibition [2],growth inhibition [3],growth inhibition [4],growth inhibition [5],growth inhibition [6]
Fc1ccc(CSC(=S)Nc2ccc(I)cc2)cc1,98.8% (active),99.2% (active),99.2% (active),99.2% (active),98.7% (active),99% (active)
CCCc1cc(=O)oc2c3c(c4c(c12)OC(C)(C)C=C4)O[C@H](C)[C@@H](C)C3O (stereo partly specified),-6.25%,9.3%,-1.45%,-1.5%,11.3%,-3.4%
CC1=NNC(=O)C1CCS (stereo unspecified),-3.55%,4.35%,-1.45%,-3.1%,-8%,-7.4%
OCc1ccc2ccccc2n1,24%,-1.2%,21.6%,-1.55%,12.7%,31.1%
N#CC(=Nc1ccccc1N(C(=O)c1ccccc1)C(=O)c1ccccc1)c1ccccc1,-21.3%,-19.4%,-30.4%,2.95%,-51.5%,-38.4%
O=C(N/N=C\c1ccc(Cl)c(Cl)c1)c1ccncc1,-6.65%,-1%,-3.05%,5.4%,-1.75%,-5.7%
O=C1NC2(CCN(Cc3ccccc3)CC2)Nc2ccccc21,-10.4%,1.6%,-10.4%,-24.1%,2.8%,-6.75%
CCCCCCCC/C=C\CCCCCCCCCCCC(=O)O,-5.7%,5.75%,0.4%,-46%,-17%,-6.25%
CCCCCCCCCCC(CCCCCCCCCC)=NN=C(CCCCCCCCCC)CCCCCCCCCC,-41.4%,9.45%,1.35%,25.9%,1.1%,-9.3%
S=c1[nH]nc(-c2ccccc2)n1/N=C\c1ccc(-c2ccc(Cl)cc2)o1,6.4%,-21.5%,-0.7%,14.8%,-2.35%,5.5%
C(/C=C\c1ccccc1)=Nc1ccccc1,8%,-11.8%,-4.55%,9.35%,0.2%,17.1%
C=CCOC(=O)C1CCCCC1C(=O)OCC=C (stereo unspecified),1.45%,-1.65%,1.4%,3.3%,21.6%,1.9%
C/C=C/C(=O)OCCC[N+](C)(C)C,8.8%,12.3%,2.8%,-0.95%,13.9%,-23.8%
Cc1ccc(S(=O)(=O)OCCOc2ccc(C(C)(C)CC(C)(C)C)cc2)cc1,43.9%,-15.6%,30.5%,-6.2%,-1.65%,8.8%
COc1ccc(Br)c(CN2CCc3ccccc32)c1OS(=O)(=O)c1ccc(C)cc1,13.8%,-0.3%,18.7%,4.1%,5.45%,12.4%
COc1cc(C2c3cc4c(c(OS(=O)(=O)O)c3CC3COC(=O)C32)OCO4)cc(OC)c1OC (stereo unspecified),6.3%,3.5%,-18.9%,-14.4%,15%,7.4%
OC(c1cc2ccccc2c2ccccc12)C1CCCCN1 (stereo unspecified),21.9%,16.9%,43.8%,13.2%,20%,36.2%
CC(C)c1cccc(C(C)C)c1NC(=O)OC1CCCCC1C (stereo unspecified),-21.1%,-17.6%,7%,-1.95%,-4.65%,-6.4%
